We go through 15 molecules from article PMC11102866, “Nucleosome-bound NR5A2 structure reveals pioneer factor mechanism by DNA minor groove anchor competition”.

Sequences and labels used below:
B1: 12 (nucleosome)
DNA 1: ATCCTGGAGAATCCTCAAGGCCAGGCCGCTCAATTGGTCGTAGACAGCTCTAGCACCGCTTAAACGCACGTACGCGCTGTCCCCCGCGTTTTAACCGCCAAGGGGATTACTCCCTAGTCTCCAGGCACGTGTCAGATATATACATCCTGTGAT
DNA 2: ATCACAGGATGTATATATCTGACACGTGCCTGGAGACTAGGGAGTAATCCCCTTGGCGGTTAAAACGCGGGGGACAGCGCGTACGTGCGTTTAAGCGGTGCTAGAGCTGTCTACGACCAATTGAGCGGCCTGGCCTTGAGGATTCTCCAGGAT
modifications: reconstituted with mouse histones H2A, H2B, H3.3 and H4
B2: 13 (nucleosome)
DNA 1: B1 DNA 1 with T15C, C16T, A17C, G19A, C21G, A23C, G24A
DNA 2: B1 DNA 2 with C130T, T131G, G133C, C135T, T137G, G138A, A139G
modifications: reconstituted with mouse histones H2A, H2B, H3.3 and H4
B3: 102 (nucleosome)
DNA 1: ATCCTGGAGAATCCCGGTGCCGAGGCCGCTCAATTGGTCGTAGACAGCTCTAGCACCGCTTAAACGCACGTACGCGCTGTCCCCCGCGTTTTAACCGCCAAGGGTCAAGGCCACTAGTCTCCAGGCACGTGTCAGATATATACATCCTGTGAT
DNA 2: ATCACAGGATGTATATATCTGACACGTGCCTGGAGACTAGTGGCCTTGACCCTTGGCGGTTAAAACGCGGGGGACAGCGCGTACGTGCGTTTAAGCGGTGCTAGAGCTGTCTACGACCAATTGAGCGGCCTCGGCACCGGGATTCTCCAGGAT
modifications: reconstituted with mouse histones H2A, H2B, H3.3 and H4
B4: 105 (nucleosome)
DNA 1: B3 DNA 1 with T105G, C106A, A107T, A108T, G109C, G110A, C111A, C112G, A113G, T115C
DNA 2: B3 DNA 2 with A39G, T41C, G42C, G43T, C44T, C45G, T46A, T47A, G48T, A49C
modifications: reconstituted with mouse histones H2A, H2B, H3.3 and H4
B5: 103 (nucleosome)
DNA 1: B3 DNA 1 with T105G, C106T, A107C, G109A, C111G, A113C, C114A
DNA 2: B3 DNA 2 with G40T, T41G, G43C, C45T, T47G, G48A, A49C
modifications: reconstituted with mouse histones H2A, H2B, H3.3 and H4
B6: 104 (nucleosome)
DNA 1: B3 DNA 1 with T105G, C106A, A107T, A108C, G109A, G110A, C111G, C112G, A113C, T115A
DNA 2: B3 DNA 2 with A39T, T41G, G42C, G43C, C44T, C45T, T46G, T47A, G48T, A49C
modifications: reconstituted with mouse histones H2A, H2B, H3.3 and H4
B7: 106 (nucleosome)
DNA 1: ATCCTGGAGAATCCCGGTGCCGAGGCCGCTCAATTGGTCGTAGACAGCTCTAGCACCGCTTAAACGCACGTACGCGCTGTCCCCCGCGTTTTAACCGCCAAGGGGATTTCAAGGCCATCTCCAGGCACGTGTCAGATATATACATCCTGTGAT
DNA 2: ATCACAGGATGTATATATCTGACACGTGCCTGGAGATGGCCTTGAAATCCCCTTGGCGGTTAAAACGCGGGGGACAGCGCGTACGTGCGTTTAAGCGGTGCTAGAGCTGTCTACGACCAATTGAGCGGCCTCGGCACCGGGATTCTCCAGGAT
modifications: reconstituted with mouse histones H2A, H2B, H3.3 and H4
B8: 111 (nucleosome)
DNA 1: B7 DNA 1 with T109A, A111T, A112C, G113C, G114T, C116A, T118G, C119G, T120C, C122A
DNA 2: B7 DNA 2 with G32T, A34G, G35C, A36C, G38T, C40A, C41G, T42G, T43A, A45T
modifications: reconstituted with mouse histones H2A, H2B, H3.3 and H4
B9: 112 (nucleosome)
DNA 1: B7 DNA 1 with T109A, A111T, A112C, G113C, G114C, C115T, T118A, C119G, T120G
DNA 2: B7 DNA 2 with A34C, G35C, A36T, G39A, C40G, C41G, T42G, T43A, A45T
modifications: reconstituted with mouse histones H2A, H2B, H3.3 and H4
B10: 108 (nucleosome)
DNA 1: B7 DNA 1 with T109A, A111T, A112C, G113A, G114A, C115G, C116G, A117C, T118C, C119A
DNA 2: B7 DNA 2 with G35T, A36G, T37G, G38C, G39C, C40T, C41T, T42G, T43A, A45T
modifications: reconstituted with mouse histones H2A, H2B, H3.3 and H4
B11: 109 (nucleosome)
DNA 1: B7 DNA 1 with T109A, A111T, A112T, G113C, G114A, C115A, C116G, A117G, T118C, T120A
DNA 2: B7 DNA 2 with A34T, A36G, T37C, G38C, G39T, C40T, C41G, T42A, T43A, A45T
modifications: reconstituted with mouse histones H2A, H2B, H3.3 and H4
B12: 107 (nucleosome)
DNA 1: B7 DNA 1 with T109A, C110T, A111C, G113A, C115G, A117C, T118A
DNA 2: B7 DNA 2 with A36T, T37G, G39C, C41T, T43G, G44A, A45T
modifications: reconstituted with mouse histones H2A, H2B, H3.3 and H4
B13: 110 (nucleosome)
DNA 1: ATCCTGGAGAATCCCGGTGCCGAGGCCGCTCAATTGGTCGTAGACAGCTCTAGCACCGCTTAAACGCACGTACGCGCTGTCCCCCGCGTTTTAACCGCCAAGGGGATTACTCTCAAGGCCACAGGCACGTGTCAGATATATACATCCTGTGAT
DNA 2: ATCACAGGATGTATATATCTGACACGTGCCTGTGGCCTTGAGAGTAATCCCCTTGGCGGTTAAAACGCGGGGGACAGCGCGTACGTGCGTTTAAGCGGTGCTAGAGCTGTCTACGACCAATTGAGCGGCCTCGGCACCGGGATTCTCCAGGAT
modifications: reconstituted with mouse histones H2A, H2B, H3.3 and H4
B14: 1 (nucleosome)
DNA 1: ATCTCAAGGCCACCCGGTGCCGAGGCCGCTCAATTGGTCGTAGACAGCTCTAGCACCGCTTAAACGCACGTACGCGCTGTCCCCCGCGTTTTAACCGCCAAGGGGATTACTCCCTAGTCTCCAGGCACGTGTCAGATATATACATCCTGTGAT
DNA 2: ATCACAGGATGTATATATCTGACACGTGCCTGGAGACTAGGGAGTAATCCCCTTGGCGGTTAAAACGCGGGGGACAGCGCGTACGTGCGTTTAAGCGGTGCTAGAGCTGTCTACGACCAATTGAGCGGCCTCGGCACCGGGTGGCCTTGAGAT
modifications: reconstituted with mouse histones H2A, H2B, H3.3 and H4
B15: 2 (nucleosome)
DNA 1: B14 DNA 1 with T4C, C5T, A6C, G8A, C10G, A12C, C13A
DNA 2: B14 DNA 2 with G141T, T142G, G144C, C146T, T148G, G149A, A150G
modifications: reconstituted with mouse histones H2A, H2B, H3.3 and H4

Numbering of substitutions follows the chain as printed. In names and notes the source's numbering stands.

For one assay, the target named is NR5A2 wild type;histone octamer (Homo sapiens;, UniProt O00482;C0HKE1;Q6ZWY9;P84244;P62806 1-541;2-130;2-126;2-136;2-103, |). The experiment in a line: SeEN-seq (EMSA of nucleosome library followed by sequencing); 0.8 uM human NR5A2; 20 mM Tris-HCl pH 7.5, 120 mM NaCl, 1 mM MgCl2, 10 uM ZnCl2, 1 mM DTT, 100 ug/ml BSA, room temperature, 30 min; 0.1 uM nucleosome library; high values mean tight binding. For orientation: Mobility shift assays separate free from complexed probe on a gel.
As for B1, the binding signal is 4.6 log2 enrichment (bound/unbound, relative to Widom 601).
Same read-out and setting: the figure for B2 is 4.51 log2 enrichment (bound/unbound, relative to Widom 601); for B3 it is 0.685 log2 enrichment (bound/unbound, relative to Widom 601).
Take B4: the binding signal is 1.55 log2 enrichment (bound/unbound, relative to Widom 601).
Turning to B5, the binding signal was 0.782 log2 enrichment (bound/unbound, relative to Widom 601).
Same read-out and setting: the figure for B6 is 1.03 log2 enrichment (bound/unbound, relative to Widom 601); for B7 it is 1.84 log2 enrichment (bound/unbound, relative to Widom 601); for B8 it is 1.01 log2 enrichment (bound/unbound, relative to Widom 601).
On the same count and under the same terms, the figure for B9 is 0.87 log2 enrichment (bound/unbound, relative to Widom 601).
The same measure, in the same setting: the figure for B10 is 0.869 log2 enrichment (bound/unbound, relative to Widom 601); for B11 it is 0.938 log2 enrichment (bound/unbound, relative to Widom 601).
In the case of B12, the binding signal is 0.733 log2 enrichment (bound/unbound, relative to Widom 601).
Same read-out and setting: as for B13, the figure is 0.939 log2 enrichment (bound/unbound, relative to Widom 601); as for B14, 6.41 log2 enrichment (bound/unbound, relative to Widom 601).
On the same count and under the same terms, as for B15, the figure is 6.87 log2 enrichment (bound/unbound, relative to Widom 601).

The next assay deals with mouse Nr5a2 wild type;histone octamer (Mus musculus;, UniProt P45448;C0HKE1;Q6ZWY9;P84244;P62806 1-560;2-130;2-126;2-136;2-103, |). In words: SeEN-seq (EMSA of nucleosome library followed by sequencing); 1.2 uM mouse Nr5a2; 20 mM Tris-HCl pH 7.5, 120 mM NaCl, 1 mM MgCl2, 10 uM ZnCl2, 1 mM DTT, 100 ug/ml BSA, room temperature, 30 min; 0.1 uM nucleosome library; high values mean tight binding.
For the molecule B1, the binding signal is 4.25 log2 enrichment (bound/unbound, relative to Widom 601).
The same measure, in the same setting: the figure for B2 is 3.55 log2 enrichment (bound/unbound, relative to Widom 601); for B3 it is 0.658 log2 enrichment (bound/unbound, relative to Widom 601).
Turning to B4, the binding signal was 1.09 log2 enrichment (bound/unbound, relative to Widom 601).
Same read-out and setting: as for B5, the figure is 0.764 log2 enrichment (bound/unbound, relative to Widom 601); as for B6, 0.764 log2 enrichment (bound/unbound, relative to Widom 601); as for B7, 1.23 log2 enrichment (bound/unbound, relative to Widom 601).
As for B8, the binding signal was 1.02 log2 enrichment (bound/unbound, relative to Widom 601).
Same read-out and setting: the figure for B9 is 0.753 log2 enrichment (bound/unbound, relative to Widom 601).
In the case of B10, the binding signal is 0.815 log2 enrichment (bound/unbound, relative to Widom 601).
As for B11, the binding signal is 0.719 log2 enrichment (bound/unbound, relative to Widom 601).
Same read-out and setting: as for B12, the figure is 0.834 log2 enrichment (bound/unbound, relative to Widom 601); as for B13, 0.962 log2 enrichment (bound/unbound, relative to Widom 601); as for B14, 5.85 log2 enrichment (bound/unbound, relative to Widom 601).
Still for that read-out and setting: the figure for B15 is 5.51 log2 enrichment (bound/unbound, relative to Widom 601).
